The structures appear in SMILES notation. The whole screen tested about 39,000 compounds, of which about 1,500 (3.8%) were called active. The entries come from a sample that favours actives as a whole.

This test has as its system HSkMC (human skeletal muscle cells). The experiment in a line: cytotoxicity call (relative viability < 0.9). To be noted: 10 µM.
In the case of `C[C@@H]1CCCCO[C@@H](CN(C)C(=O)CCC(F)(F)F)[C@@H](C)CN([C@@H](C)CO)C(=O)c2cc(NC(=O)Cc3ccccc3)ccc2O1`, the cytotoxicity call was “inactive”.
To `COc1ccc(NC(=O)Nc2ccc3c(c2)C(=O)N([C@H](C)CO)C[C@@H](C)[C@@H](CN(C)Cc2ccc(C(=O)O)cc2)OCCCC[C@H](C)O3)cc1` belongs “inactive”.
To `C[C@@H]1CCCCO[C@H](CN(C)CC2CCCCC2)[C@H](C)CN([C@@H](C)CO)C(=O)c2cc(NC(=O)Nc3ccccc3)ccc2O1` belongs “inactive”; to `C[C@H](CO)N1C[C@H](C)[C@H](CN(C)C(=O)Nc2ccc(C(F)(F)F)cc2)Oc2ccc(NC(=O)Nc3ccc(F)cc3)cc2C1=O`, “active”; to `O=[N+]([O-])c1ccc(/C=C/CN(C/C=C/c2ccc([N+](=O)[O-])cc2)CCCNS(=O)(=O)c2cccc3cnccc23)cc1`, “inactive”.
To `C[C@H](CO)N1C[C@H](C)[C@@H](CN(C)S(=O)(=O)c2ccc(Cl)cc2)Oc2c(NS(C)(=O)=O)cccc2C1=O` belongs “inactive”; to `COc1ccc(C(=O)NCC(=O)O)cc1`, “inactive”.
As to `C=CCC[C@H](Cc1ccc(F)cc1)C(=O)OC[C@@H](NC(=O)[C@H](CC=C)CC(=O)N(CCO)Cc1ccccc1)c1ccccc1`, the cytotoxicity call is “inactive”.
For the molecule `C[C@H]1CN([C@@H](C)CO)S(=O)(=O)c2ccc(C#CC3(O)CCCC3)cc2O[C@@H]1CN(C)C(=O)Cc1ccncc1`, the cytotoxicity call is “inactive”.
For the molecule `CO[C@H](CN(C)S(=O)(=O)c1cccc(Cl)c1)[C@H](C)CN([C@H](C)CO)S(=O)(=O)c1ccc(Cl)cc1`, the cytotoxicity call was “inactive”.
For the molecule `Cc1noc(C)c1NC(=O)N(C)C[C@H]1Oc2ccc(NC(=O)CCCN(C)C)cc2C(=O)N([C@@H](C)CO)C[C@@H]1C`, the cytotoxicity call is “inactive”.
To `COc1ccc2c3c(n(c2c1)C)[C@@H](CO)N(CC1CCOCC1)C[C@]13CCN(CC1)C(=O)c1cnccn1` belongs “inactive”; to `COc1ccc(NC(=O)Nc2ccc3c(c2)C(=O)N([C@@H](C)CO)C[C@@H](C)[C@@H](CN(C)C(=O)Nc2cccc4ccccc24)O3)cc1`, “active”; to `C[C@H](CO)N1C[C@H](C)[C@H](CN(C)C(=O)c2ccc3c(c2)OCO3)Oc2ncc(C#CCN(C)C)cc2C1=O`, “inactive”.
To `CC(C)(C)OC(=O)N1CC[C@H](c2cn(-c3ccc(C(F)(F)F)cc3)nn2)[C@@H]1C(=O)Nc1cccc2cccnc12` belongs “inactive”; to `C[C@@H]1CCCCO[C@@H](CN(C)C(=O)Nc2cccc3ccccc23)[C@@H](C)CN([C@H](C)CO)C(=O)c2cc(NC(=O)C3CCCCC3)ccc2O1`, “active”.
To `C[C@H](CO)N1C[C@H](C)[C@H](CN(C)Cc2ccc(-c3ccccc3)cc2)Oc2ccc(NS(=O)(=O)c3ccc(F)cc3)cc2CC1=O` belongs “active”; to `C[C@@H]1O[C@@H](O[C@H]2[C@H](Oc3cc(O)c4c(c3)O[C@H](c3ccc(O)cc3)CC4=O)O[C@H](CO)[C@@H](O)[C@@H]2O)[C@H](O)[C@H](O)[C@H]1O`, “inactive”; to `Cc1noc(C)c1NC(=O)Nc1ccc2c(c1)C(=O)N([C@H](C)CO)C[C@H](C)[C@@H](CN(C)C(=O)Nc1ccc3c(c1)OCO3)OCCCC[C@H](C)O2`, “inactive”.
As for `COc1ccc(S(=O)(=O)Nc2ccc3c(c2)CC(=O)N([C@H](C)CO)C[C@H](C)[C@H](CN(C)Cc2ccc(-c4ccccc4)cc2)O3)cc1`, the cytotoxicity call was “inactive”.
Take `Cc1ccc(S(=O)(=O)N(C)C[C@@H]2Oc3ccc(NS(=O)(=O)c4cccs4)cc3C(=O)N([C@@H](C)CO)C[C@@H]2C)cc1`: the cytotoxicity call was “inactive”.
To `C[C@@H]1CN([C@@H](C)CO)C(=O)c2cc(NC(=O)Nc3ccccc3)ccc2O[C@@H](C)CCCCO[C@H]1CN(C)S(=O)(=O)c1ccccc1F` belongs “inactive”; to `C[C@@H]1CCCCO[C@@H](CN(C)C(=O)Nc2ccc3c(c2)OCO3)[C@@H](C)CN([C@H](C)CO)C(=O)c2cc(NC(=O)CCCCCC(=O)Nc3ccccc3N)ccc2O1`, “inactive”; to `C=CCC[C@@H](Cc1ccc(F)cc1)C(=O)O[C@H](CNC(=O)[C@@H](CC=C)CC(=O)N[C@H](CO)Cc1ccccc1)c1ccccc1`, “inactive”.
For the molecule `C=CC[C@@H](CC(=O)N(CCO)Cc1ccccc1)C(=O)N[C@@H](COC(=O)[C@H](CC=C)CC(=O)OC(C)(C)C)Cc1c[nH]c2ccccc12`, the cytotoxicity call was “inactive”.
`C[C@@H]1CCCCO[C@@H](CN(C)Cc2ccc(C(F)(F)F)cc2)[C@@H](C)CN([C@@H](C)CO)C(=O)c2cc(NC(=O)Cc3ccccc3)ccc2O1`: the cytotoxicity call is “inactive”.
To `CC(=O)O[C@H]1C[C@@]2(C)[C@H]3CC=C4[C@@H](C[C@@H](O[C@H]5O[C@@H](CO)[C@@H](O)[C@@H](O)[C@@H]5O)[C@@H](O)C4(C)C)[C@@]3(C)CC[C@@]2(C)[C@@H]1C(C)(O)C(=O)CCC(C)(C)O` (stereo partly drawn) belongs “inactive”; to `C[C@@H]1CC[C@@]2(OC1)O[C@H]1C[C@H]3[C@H]4C[C@@H](O)[C@H]5C[C@@H](O[C@@H]6O[C@H](CO)[C@H](O[C@@H]7O[C@H](CO)[C@@H](O)[C@H](O[C@@H]8OC[C@@H](O)[C@H](O)[C@H]8O)[C@H]7O[C@@H]7O[C@H](CO)[C@@H](O[C@@H]8O[C@H](CO)[C@@H](O)[C@H](O)[C@H]8O)[C@H](O)[C@H]7O)[C@H](O)[C@H]6O)CC[C@]5(C)[C@@H]4CC[C@]3(C)[C@H]1[C@@H]2C`, “active”; to `C[C@@H]1CC[C@@]2(OC1)O[C@H]1C[C@H]3[C@H]4C[C@@H](O)[C@H]5C[C@@H](O[C@@H]6O[C@H](CO)[C@H](O[C@@H]7O[C@H](CO)[C@@H](O)[C@H](O[C@@H]8OC[C@@H](O)[C@H](O)[C@H]8O)[C@H]7O[C@@H]7O[C@H](CO)[C@@H](O)[C@H](O)[C@H]7O)[C@H](O)[C@H]6O)CC[C@]5(C)[C@@H]4CC[C@]3(C)[C@H]1[C@@H]2C`, “active”.
For the molecule `COc1ccccc1C#Cc1cnc2c(c1)C(=O)N([C@@H](C)CO)C[C@@H](C)[C@H](CN(C)S(=O)(=O)c1cn(C)cn1)O2`, the cytotoxicity call was “inactive”.
To `Cc1noc(C)c1NC(=O)N(C)C[C@@H]1Oc2ccc(NC(=O)Cn3cnnn3)cc2C(=O)N([C@@H](C)CO)C[C@@H]1C` belongs “inactive”; to `C[C@@H]1CN([C@H](C)CO)C(=O)Cc2cc(NC(=O)c3ccncc3)ccc2O[C@@H]1CN(C)S(=O)(=O)c1ccc(F)cc1`, “inactive”.
As for `CNc1cccc(CN)c1`, the cytotoxicity call is “inactive”.
To `COC(=O)C1=C(C)NC(C)=C(C(=O)OCCCN2CCC(c3ccccc3)(c3ccccc3)CC2)[C@@H]1c1cccc([N+](=O)[O-])c1` belongs “active”.
To `CO[C@@H]1CN(C)C(=O)c2cc(NS(=O)(=O)CC(F)(F)F)ccc2OC[C@@H](C)N(Cc2cccnc2)C[C@@H]1C` belongs “inactive”.
To `Cc1ccc(S(=O)(=O)Nc2ccc3c(c2)C(=O)N([C@H](C)CO)C[C@@H](C)[C@H](CN(C)Cc2ccc(Cl)c(Cl)c2)OCCCC[C@H](C)O3)cc1` belongs “inactive”; to `O=C1O[C@H](c2ccccc2)[C@H](c2ccccc2)N2[C@H]1[C@@H](C(=O)NC[C@@H](O)c1ccccc1)[C@]1(C(=O)Nc3ccc(C#CC4=CCCCC4)cc31)[C@H]2c1ccccc1OCCO`, “active”; to `O=C(O)[C@H]1C[C@H]2C(=O)NCC(=O)N2[C@H]1c1ccc(O)cc1`, “inactive”.
For the molecule `Cc1ccc(-c2ccc3c(c2)O[C@H](CN(C)C(=O)Nc2ccc(C(F)(F)F)cc2)[C@@H](C)CN([C@H](C)CO)S3(=O)=O)cc1`, the cytotoxicity call is “inactive”.
To `C[C@@H]1CN([C@H](C)CO)C(=O)c2cc(NC(=O)Nc3cccc4ccccc34)ccc2O[C@@H](C)CCCCO[C@H]1CN(C)Cc1ccccc1` belongs “inactive”; to `C[C@H]1CN([C@@H](C)CO)C(=O)c2cccc(NC(=O)c3cnccn3)c2O[C@H]1CN(C)Cc1ccncc1`, “inactive”.
Regarding `C[C@@H]1CN([C@H](C)CO)C(=O)c2cc(NC(=O)Nc3ccc4c(c3)OCO4)ccc2O[C@@H](C)CCCCO[C@@H]1CN(C)Cc1ccc2c(c1)OCO2`, the cytotoxicity call was “inactive”.
To `C[C@H]1CCCCO[C@H](CN(C)C(=O)NC2CCCCC2)[C@@H](C)CN([C@@H](C)CO)C(=O)c2cc(NS(=O)(=O)c3cccs3)ccc2O1` belongs “inactive”; to `Oc1c(Cl)cc(Cl)c(Cl)c1Cc1c(O)c(Cl)cc(Cl)c1Cl`, “active”.
To `C[C@@H]1CN([C@@H](C)CO)C(=O)c2cc(NC(=O)Nc3ccc(C(F)(F)F)cc3)ccc2O[C@@H](C)CCCCO[C@@H]1CN(C)Cc1ccccc1` belongs “inactive”; to `CN(C)c1cncc(C(=O)O)c1`, “inactive”; to `C=CCC[C@@H](Cc1ccc(F)cc1)C(=O)O[C@H](CNC(=O)[C@H](CC=C)CC(=O)N(CCO)Cc1ccccc1)c1ccccc1`, “inactive”.
To `C[C@@H]1CCCCO[C@@H](CN(C)C(=O)c2ccccc2)[C@@H](C)CN([C@H](C)CO)C(=O)c2cc(NC(=O)Nc3ccc(C(F)(F)F)cc3)ccc2O1` belongs “inactive”.
As for `C=CC[C@@H](CC(=O)N(CCO)Cc1ccccc1)C(=O)NC[C@@H](OC(=O)[C@@H](CC=C)Cc1ccc(F)cc1)c1ccccc1`, the cytotoxicity call is “inactive”.
To `COc1ccc(CN(C)C[C@H]2Oc3ccc(NC(=O)Nc4ccc(C(F)(F)F)cc4)cc3C(=O)N([C@H](C)CO)C[C@H]2C)cc1` belongs “inactive”; to `COc1ccc(CN(C)C[C@H]2OCCCC[C@@H](C)Oc3ccc(NC(=O)c4ccccc4)cc3C(=O)N([C@H](C)CO)C[C@H]2C)cc1`, “inactive”.
As for `COc1ccc(S(=O)(=O)N(C)C[C@H]2Oc3ccc(NC(=O)Nc4cccc5ccccc45)cc3C(=O)N([C@H](C)CO)C[C@H]2C)cc1`, the cytotoxicity call is “inactive”.
For the molecule `O=C(C[C@H]1CC[C@H]2[C@@H](COC[C@H](O)CN2S(=O)(=O)c2ccccc2)O1)NCCN1CCCCC1`, the cytotoxicity call is “inactive”.
To `C[C@H](CO)N1C[C@H](C)[C@@H](CN(C)Cc2ccc(Cl)c(Cl)c2)OCCCC[C@H](C)Oc2ccc(NC(=O)CCC(F)(F)F)cc2C1=O` belongs “inactive”.
To `COc1ccc2c3c([nH]c2c1)[C@@H](CO)N(C[C@]13CCN(CC1)Cc1ccc(cc1)F)C(=O)Nc1ccc(cc1)F` belongs “active”.
Consider `COCC#Cc1ccc2c(c1)O[C@H](CN(C)S(=O)(=O)c1ccc(F)cc1)[C@H](C)CN([C@@H](C)CO)S2(=O)=O`, for which the cytotoxicity call is “inactive”.
To `CN(C)C(=O)c1ccc(-c2cccc(-c3nc(C(=O)NCc4ccccc4)cc4c3[C@H](CCO)N([S@@](=O)C(C)(C)C)C4)c2)cc1` belongs “inactive”; to `O=C(O)C1C(=CCO)OC2CC(=O)N21.[LiH]` (stereo not drawn), “inactive”.
To `Cc1noc(C)c1S(=O)(=O)Nc1ccc2c(c1)C(=O)N([C@H](C)CO)C[C@H](C)[C@@H](CN(C)C(=O)Nc1cccc3ccccc13)OCCCC[C@H](C)O2` belongs “active”.
To `C[C@@H]1CN([C@@H](C)CO)C(=O)c2cc(NC(=O)CCCCCC(=O)Nc3ccccc3N)ccc2O[C@@H]1CN(C)Cc1ccc(-c2ccccc2)cc1` belongs “inactive”.
Turning to `C[C@@H]1CN([C@H](C)CO)C(=O)Cc2cc(NC(=O)Nc3ccccc3)ccc2O[C@H]1CN(C)Cc1ccc(C(F)(F)F)cc1`, the cytotoxicity call was “active”.
To `CNC[C@H]1Oc2c(NS(=O)(=O)c3cn(C)cn3)cccc2C(=O)N([C@H](C)CO)C[C@@H]1C` belongs “inactive”.
Turning to `C[C@H](CO)N1C[C@H](C)[C@@H](CN(C)Cc2ccc(-c3ccccc3)cc2)Oc2c(NC(=O)Nc3ccccc3)cccc2C1=O`, the cytotoxicity call was “inactive”.

The values above are taken from the antibiotic and cytotoxicity screens of Wong et al. (2023).
